Rows were chosen to be rich in hits. Some 2.5% of all compounds tested hit in one or more screens of this group.
697 NFkB inh: lowers PMA/ionomycin-induced NF-kB signal in 697 B cells. 330,000 tested, 0.33% active. inhibition, % at 4 µM. AID 435022. 697 B-cell NF-kB luciferase reporter, 16 h; in the data active means inhibition above about 35%
ANO1 block: mouse TMEM16A channel inhibition, primary screen; Q8BHY3; HEK293 TMEM16A/YFP iodide influx fluorescence, ionomycin; normalized B-score (activity score, 25-100; higher = stronger inhibition) at 10 µM; 310,000 tested, 1.2% active; AID 588511;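 active means ratio plate-corrected score three or more library SD toward inhibition, starting fluorescence score within five deviations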;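 further: score derived from kinetic fluorescence span divided by baseline fluorescence per well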
ANO1 activ: activators or potentiators of mouse TMEM16A chloride channel. HEK293 TMEM16A/YFP-H148Q/I152L, iodide quench fluorescence; stronger effect = lower value. B-score at 10 µM. 340,000 tested, 0.3% active. AID 623877;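 active means fluorescence-ratio B-score plate-corrected deviation score at least 3 library SD below zero, with starting fluorescence score within 5 deviations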;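 further: channel opened by trigger with iodide after compound preincubation; score built on the fluorescence ratio of max minus min over baseline; more negative score means more quench and so TMEM16A activation or potentiation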
Jurkat NFkB inh: inhibitors of the PMA/ionomycin-induced NF-kB reporter in Jurkat cells. 330,000 tested, 0.53% active. AID 435003. inhibition, % at 4 µM. PMA/ionomycin-induced NF-kB luciferase reporter, luminescence; in the data active means inhibition above about 50%
KLF5 inhibitor: inhibitors of KLF5 expression; DLD-1 KLF5 promoter-luciferase reporter, luminescence; inhibition, % at 5 µM; 290,000 tested, 0.23% active;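 active means inhibition above a per-plate limit of that plate's mean compound inhibition plus 3 SD, cut at about 60% in these data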;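 further: 0% = DMSO wells and 100% = LY294002 at 200 µM; higher means less KLF5 promoter-driven luciferase light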
aSyn UTR inh: MLPCN primary screen, SNCA 5' untranslated region | alpha-synuclein 5'UTR reporter, inhibitor activity | inhibition, % (tested at 7.5 µM) | 300,000 tested, 0.82% active; in the data active means inhibition above about 60%;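 further: H4 neuroglioblastoma cells stably carrying SNCA 5'UTR luciferase fusion; 0% = DMSO wells and 100% = positive control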
* hit, by the source's call; i = inactive; . = not tested or not shown.

SMILES	697 NFkB inh	ANO1 block	ANO1 activ	Jurkat NFkB inh	KLF5 inhibitor	aSyn UTR inh
CCOC(=O)C1=C(COC(=O)c2cc(Br)c(Br)s2)NC(=O)NC1C (stereo unspecified)	-22	i	i	-15	.	-3
CCCc1cc(-c2nc(N)ncc2-c2ccc3c(c2)OCCCO3)c(O)cc1OC	-10	i	i	12	-13	62*
CN1CCN(C2Cc3cc(F)ccc3Sc3ccc(Cl)cc32)CC1 (stereo unspecified)	9	i	i	5	.	10
Cc1ccc(-c2nn3cnnc3c3ccccc23)cc1C	-13	i	i	0	-7	64*
CCSc1cc(C)nc2ncnn12	16	i	-19*	5	-39	-2
Cc1c(C(=O)Nc2ccncc2)sc2nc(-c3ccccc3)cn12	-9	i	i	9	-18	-51
Cc1ccccc1C(=O)O/N=C/c1c(N2CCOCC2)n(C)c2ccccc12	35	i	i	33	-39	87*
O=C(Nc1ccc(Cl)c([N+](=O)[O-])c1)C(Sc1ccccc1)c1ccccc1 (stereo unspecified)	13	100*	i	7	-33	11
Cc1ccccc1N1CC(C(=O)N2CCCCCC2)CC1=O (stereo unspecified)	-5	i	i	16	.	-17
Cc1ccc2c(CN(C)Cc3ccc(Cl)cc3)cc(=O)oc2c1	2	i	i	0	-22	-22
C=CCNc1nc(N)c([N+](=O)[O-])c(N2CCCCCC2)n1	-11	i	i	16	-12	69*
O=c1c2nncn2c2cc(C(F)(F)F)ccc2n1CCNc1ncc(C(F)(F)F)cc1Cl	14	i	i	9	-36	26
O=C(Nc1nnc(-c2cccs2)o1)c1cccc(Oc2ccccc2)c1	16	25*	i	1	-30	.
CCOC(=O)C1=CNS(=O)(=O)NC1c1ccccc1 (stereo unspecified)	14	.	i	.	.	.
COc1ccc(CCNC(=O)Cc2ccc(NS(=O)(=O)c3ccc(F)cc3)cc2)cc1OC	29	.	i	14	.	.
CC(C)(C)c1ccc(OCC(O)CN2CCc3ccccc3C2)cc1 (stereo unspecified)	-4	i	i	3	.	19
O=C(NCC1CCCO1)c1ccc(NC(=O)c2cc(F)c(F)cc2Cl)cc1 (stereo unspecified)	-44	i	i	-22	-21	21
CC(C)CCn1nnnc1C(C(C)C)N1CCC(C(N)=O)CC1 (stereo unspecified)	2	100*	i	2	-24	13
COc1ccccc1C(=O)NCC(=O)OC(C)C(=O)N1CCOCC1 (stereo unspecified)	17	i	i	2	.	1
O=C(CSc1nnc(Cc2cc(=O)[nH]c(=O)[nH]2)n1-c1ccccc1)N1CCCC1	3	i	i	-14	-18	10
CCOc1cc(N2CCOCC2)c(OCC)cc1NC(=O)CN1C(=O)NC(CC)(c2ccc(F)cc2)C1=O (stereo unspecified)	.	.	i	.	.	.
CCCC(c1nnnn1CCC(C)C)N1CCC(C(N)=O)CC1 (stereo unspecified)	-4	i	.	0	-26	5
Cc1ccc(O)c(C(=O)c2cnn(C(=O)COc3ccccc3C#N)c2)c1	-14	i	.	7	-5	1
COc1ccc(-c2csc(/C(C#N)=C\c3ccc(O)c([N+](=O)[O-])c3)n2)cc1OC	-14	100*	i	-9	-8	-5
CN1CCN(C2=C(Cl)C(=O)C(c3cnc(N4CCCCC4)s3)=C(Cl)C2=O)CC1	-10	100*	i	7	4	-51
O=C(c1nn2c(C(F)(F)F)cc(-c3cccs3)nc2c1Cl)N1CCCc2ccccc21	6	i	i	3	-12	78*
C/C(=N\N1CCN(c2ccc(Cl)cc2)CC1)c1cccc([N+](=O)[O-])c1	5	25*	i	5	-19	18
